Most compounds without a hit are left out; they make up all but 4.1% or so of the library.
TWEAK-Fn14 inh – inhibitors of TWEAK-Fn14 signaling, primary screen, luciferase reporter cells, uHTS | TWEAK-stimulated Fn14 reporter cells, luciferase luminescence, 8 h | inhibition, % at 10 µM | 360,000 tested, 2% active | AID 1159606, 2016; in the data active means inhibition above about 50%
TROY signal inh – inhibitors of TROY-driven NF-kB signaling, primary screen, Q293 LMP1-TROYcd cells, NF-kB luciferase, uHTS; 360,000 tested, 0.98% active; inhibition, % at 10 µM; AID 1347056, 2019; Q293 LMP1-TROYcd NF-kB luciferase reporter, 4 h;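 active means compounds whose plate-normalised and pattern-corrected inhibition of the luciferase reporter signal at the single screening dose is 50% or more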
EBV LMP1 NFkB – EBV LMP1-driven NF-kappaB luciferase reporter inhibitors, primary screen, cell-based, luminescence, single point | 350,000 tested, 0.69% active | LMP1-induced NF-kappaB luciferase reporter cells | AID 504558, 2011 | inhibition, % at 12.5 µM; in the data active means inhibition above about 41%;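 further: 0% = neutral control wells and 100% = reference inhibitor control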
Shn3 inh set2 – reduction of Shn3 3'UTR firefly luciferase signal, primary screen, Schnurri-3 inhibitor project, cell-based, Clone20 osteoblasts, set 2; Clone20 osteoblast Shn3 3'UTR firefly luciferase, 24 h; inhibition, % at 12.5 µM; 360,000 tested, 0.52% active;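 active means mean inhibition of at least 75% with every replicate also reaching 75%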;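 further: 0% = median of neutral control wells and 100% = pilot-screen positive control compound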
MITF TRPM1 inh – inhibitors of MITF-dependent TRPM1 promoter reporter, primary screen, cell-based, SK-MEL-5, single point, luciferase; SK-MEL-5 TRPM1 promoter luciferase, 24 h; 330,000 tested, 0.83% active; inhibition, % at 12.5 µM; AID 488899, 2010;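 active means mean inhibition across replicates of 60% or more, whatever share of single replicates reaches that level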
Peg3 promoter – Peg3 promoter-driven luciferase inhibitors, primary screen, cell-based, HeLa, luciferase luminescence; 360,000 tested, 1.7% active; inhibition, % at 20 µM; HeLa PEG-Prom luciferase reporter, overnight;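 active means inhibition of at least 50% at 20 µM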
* marks the source's active call; other numbers are inactive results; . = no result given.

SMILES	TWEAK-Fn14 inh	TROY signal inh	EBV LMP1 NFkB	Shn3 inh set2	MITF TRPM1 inh	Peg3 promoter
COc1ccc(-n2nnnc2C(c2cccs2)N2CCC(n3c(=O)[nH]c4ccccc43)CC2)cc1 (configuration not stated)	31	31	.	30	.	71*
Oc1ccc2c3c1OC1c4[nH]c5ccccc5c4C[C@@]4(O)C(C2)N(CC2CC2)CC[C@]314 (some centres not stated)	3	6	1	-7	-14	-16
O=[N+]([O-])c1cccc2c([As](=O)(O)O)cccc12	17	-16	-5	-7	3	-15
COC(=O)C1=Nc2ccccc2/C1=C\c1c(O)n(-c2cc(OC)ccc2OC)c(=O)[nH]c1=O	60*	11	-1	15	13	15
COc1cc(/C=C/c2nc3ccccc3c(=O)n2-c2ccccc2O)ccc1O	56*	18	1	-24	3	-13
CCOC(=O)[C@]12Cc3c(cc(OC)c(OC)c3OC)[C@H]1N(C(C)C)C(=O)c1cc(OC)ccc12	4	16	.	.	.	.
CCCCn1c(N)c(C(=O)NCCN2CCOCC2)c2nc3ccccc3nc21	3	64*	-5	0	8	9
CCC1(C)CN(S(=O)(=O)OCC(Cl)(Cl)Cl)C(=O)N1 (configuration not stated)	-16	-12	3	-10	6	-1
CN(C)C(=S)SSC(=S)N(C)C	-6	-1	13	55	58	56*
COC1CCC(OC2CC(C3(C)CCC4(CC(O)C(C)C(C(C)/C=C(\C)C(=O)C(C)CC(C)C(=O)O)O4)O3)OC3(OC(C4OC(O)(CO)C(C)CC4C)CC3C)C2C)OC1C (configuration not stated)	50*	55*	-10	79	84*	98*
COC(=O)[C@@H]1[C@@H](C(=O)OC)C2(c3ccccc3-c3ccccc32)N(c2ccc(Cl)cc2)N1C#N	26	84*	30	79	93*	107*
O=c1[nH]c2ccccc2n1C1CCN(C(c2cccc3ccccc23)c2nnnn2Cc2ccccc2)CC1 (configuration not stated)	53*	36	.	6	.	81*
CCOC(=O)[C@]12Cc3cc(OC)ccc3[C@H]1N(Cc1ccccc1)C(=O)c1cc(OC)ccc12	22	16	.	.	.	.
CN1CN(c2ccccc2)C2(CCN(CCCSc3ccccc3NC(=O)/C=C/c3ccccc3)CC2)C1=O	4	21	11	59	69*	32
Cc1cc(C)[n+](CCCC[n+]2c(C)cc(C)cc2C)c(C)c1	13	-10	-2	4	2	-6
O=C1NC2C(=CC(O)C(O)C2O)c2cc3c(cc21)OCO3 (configuration not stated)	100*	79*	78*	90*	67*	98*
O=c1[nH]c2ccccc2n1C1CCN(C(c2cccs2)c2nnnn2-c2ccc3c(c2)OCCO3)CC1 (configuration not stated)	49	27	.	61	.	77*
O=c1[nH]c(=S)n(-c2ccc(Br)cc2)c(O)c1C=Nc1ccc(N2CCOCC2)cc1	48	37	-2	10	-8	8
Cc1cccc(-n2c(O)c(/C=C/C=Nc3ccccc3)c(=O)[nH]c2=O)c1	21	-13	-10	4	-4	16
COc1ccc(N=Cc2c(O)n(Cc3ccccc3)c(=S)[nH]c2=O)c(OC)c1	-28	-36	-5	10	-34	54*
COc1cccc(C(c2nnnn2C2CCCC2)N2CCC3(CC2)C(=O)NCN3c2ccccc2)c1OC (configuration not stated)	24	10	.	4	.	15
CCCCNS(=O)(=O)c1ccc(OCC(=O)N2CCN(Cc3ccc4c(c3)OCO4)CC2)cc1	29	8	17	69	9	-5
Cc1ccc(OP2(=O)Nc3cc(C)c(C)cc3S2)cc1 (configuration not stated)	65*	40	-35	-44	3	-226
COC(=O)C1=C(c2ccc(OC(F)(F)F)cc2)C[C@@H]2CC[C@H]1N2C(=O)NC1CC1	13	1	0	-10	-4	-10
COc1ccc(-n2c(O)c(/C=C3\C=Nc4ccc(Br)cc43)c(=O)[nH]c2=O)c(OC)c1	55*	-33	-13	64	-2	11
SMILES	TWEAK-Fn14 inh	TROY signal inh	EBV LMP1 NFkB	Shn3 inh set2	MITF TRPM1 inh	Peg3 promoter
Cc1ccc(NC(=O)c2ncn(CCCNCCN3CCOCC3)n2)cc1C	70*	-1	-1	10	3	-5
COc1ccc(C(c2nnnn2C2CCCCC2)N2CCC3(CC2)C(=O)NCN3c2ccccc2)cc1 (configuration not stated)	3	17	.	-14	.	27
C=CC[C@@H](CC/C=C/C=C/CC/C=C\[C@@H]1CSC([C@@H]2C[C@@H]2C)=N1)OC	11	19	14	14	67*	-10
O=c1[nH]c(O)c(C=Nc2cccc(F)c2)c(=O)[nH]1	10	14	-13	-81	-2	16
O=C(c1cccc(Cl)c1)C1CCCN(Cc2cccc3cnccc23)C1 (configuration not stated)	26	8	8	54	7	26
CN1CCc2c(C#N)c(Cl)nc(Cl)c2C1	-3	-7	10	6	4	-1
O=C1NCN(c2ccccc2)C12CCN(C(c1nnnn1-c1ccc3c(c1)OCCO3)C1CC1)CC2 (configuration not stated)	17	-13	.	-3	.	22
CC1OC(OC2C(O)CC(OC3C(O)CC(OC4CCC5(C)C(CCC6C5CCC5(C)C(C7=CC(=O)OC7)C(O)CC65O)C4)OC3C)OC2C)CC(O)C1O (configuration not stated)	81*	48	62*	2	70*	107*
CSc1cccc(NP2(=O)OCC(C)([N+](=O)[O-])CO2)c1 (configuration not stated)	25	-2	62*	61	-4	-3
COC(=O)C1=C(c2ccc(C(C)=O)cc2)C[C@@H]2CC[C@H]1N2C(=O)NC1Cc2ccccc2C1	2	-17	12	-9	15	-2
CCOC(=O)[C@]12Cc3cc(Cl)ccc3[C@H]1N(C(C)C)C(=O)c1ccccc12	78*	40	.	.	.	.
C[C@H]1C[C@@H](C)C(=O)[C@@H]([C@H](O)CC2CC(=O)NC(=O)C2)C1	86*	66*	74*	90*	.	90*
COP(=O)(/C=C(\Cl)c1ccccc1)/C=C(\Cl)c1ccccc1	-7	-1	-7	-35	4	-19
COc1ccc(-n2nnnc2C(C2CC2)N2CCC3(CC2)C(=O)NCN3c2ccccc2)cc1 (configuration not stated)	3	-7	.	14	.	25

Source: PubChem BioAssay (several laboratories)
